Several values for one entry are separate records, joined by “and”; a condition that tells them apart may be missing. Equal entries are not always repeated. Hit rate of the full screen: of about 5,500 compounds, about 2,000 (36%) were called active. Inconclusive results (about 18%) are left out. Rule as the data show it: active = normalized growth mostly below about 0.91 (no sharp cut-off); inconclusive = no clear call, values can overlap the other calls; inactive = mostly above about 0.92. The list shows a part of the results.
Assay: chemical genetic growth profiling, strain panel (AID 1159580);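 also: tested at 20 µM; growth read once vehicle control cultures reached saturation at 30 °C; 1 = growth at the plate median or of vehicle wells; lower values mean less growth of the strain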
Conditions: S. cerevisiae deletion strains, growth OD

Measured: normalized growth

COc1cc2cc3c4cc(OC)c(OC)cc4cc[n+]3c(C)c2cc1OC
inactive: locus YAL021C, strain ccr4, stronger effect = lower value 1.05 | locus YAL026C, strain drs2, stronger effect = lower value 1.03 | locus YAL030W, strain snc1, stronger effect = lower value 1.01 | locus YBL061C, strain skt5, stronger effect = lower value 1.02 | locus YBR009C, strain hhf1, stronger effect = lower value 1.01 | locus YBR021W, strain FUR4, stronger effect = lower value 1 | locus YBR023C, strain chs3, stronger effect = lower value 1.01 | locus YBR171W, strain sec66, stronger effect = lower value 1.03 | locus YBR229C, strain ROT2, stronger effect = lower value 1.01 | locus YBR231C, strain swc5, stronger effect = lower value 1 | locus YBR279W, strain paf1, stronger effect = lower value 1.01 | locus YCL011C, strain gbp2, stronger effect = lower value 1.01 | locus YCL016C, strain dcc1, stronger effect = lower value 0.997 | locus YCL029C, strain bik1, stronger effect = lower value 1.01 | locus YCL061C, strain MRC1, stronger effect = lower value 1.01 | locus YCL069W, strain vba3, stronger effect = lower value 1.01 | locus YCR088W, strain abp1, stronger effect = lower value 1.01 | locus YDL005C, strain med2, stronger effect = lower value 1.02 | locus YDL035C, strain GPR1, stronger effect = lower value 0.998 | locus YDL040C, strain nat1, stronger effect = lower value 0.992 | locus YDL074C, strain BRE1, stronger effect = lower value 0.996 | locus YDL101C, strain DUN1, stronger effect = lower value 1.01 | locus YDL134C, strain PPH21, stronger effect = lower value 0.982 | locus YDL185W, strain tfp1, stronger effect = lower value 1.02 | locus YDL192W, strain arf1, stronger effect = lower value 1 | locus YDR001C, strain nth1, stronger effect = lower value 1.01 | locus YDR069C, strain doa4, stronger effect = lower value 1.02 | locus YDR101C, strain arx1, stronger effect = lower value 1.01 | locus YDR137W, strain rgp1, stronger effect = lower value 1.06 | locus YDR159W, strain sac3, stronger effect = lower value 1 | locus YDR162C, strain NBP2, stronger effect = lower value 0.999 | locus YDR195W, strain ref2 0.97 | locus YDR297W, strain sur2, stronger effect = lower value 1.01 | locus YDR318W, strain mcm21, stronger effect = lower value 0.987 | locus YDR334W, strain swr1, stronger effect = lower value 1.02 | locus YDR335W, strain msn5, stronger effect = lower value 1.01 | locus YDR388W, stronger effect = lower value 1 | locus YDR392W, strain spt3, stronger effect = lower value 0.848 | locus YDR502C, strain sam2, stronger effect = lower value 0.987 | locus YEL003W, strain gim4, stronger effect = lower value 1.01 | locus YEL037C, strain rad23, stronger effect = lower value 1.01 | locus YEL061C, strain CIN8 (second series), stronger effect = lower value 1.01 | locus YEL061C, strain CIN8, stronger effect = lower value 1.01 | locus YER015W, strain faa2, stronger effect = lower value 1.01 | locus YER016W, strain bim1, stronger effect = lower value 1 | locus YER110C, stronger effect = lower value 1.02 | locus YER111C, strain swi4, stronger effect = lower value 1.03 | locus YER155C, strain BEM2 (second series), stronger effect = lower value 0.97 | locus YER155C, strain BEM2, stronger effect = lower value 1.01 | locus YER167W, strain BCK2, stronger effect = lower value 1 | locus YFR010W, strain ubp6, stronger effect = lower value 1.03 | locus YGL078C, strain dbp3, stronger effect = lower value 0.997 | locus YGL086W, strain mad1, stronger effect = lower value 1.03 | locus YGL167C, strain pmr1, stronger effect = lower value 1.01 | locus YGL173C, strain kem1, stronger effect = lower value 1.03 | locus YGL227W, strain vid30, stronger effect = lower value 1.01 | locus YGL240W, strain doc1, stronger effect = lower value 0.999 | locus YGL248W, strain PDE1, stronger effect = lower value 0.997 | locus YGL253W, strain hxk2, stronger effect = lower value 1.03 | locus YGR135W, strain pre9, stronger effect = lower value 0.988 | locus YGR229C, strain SMI1, stronger effect = lower value 1.01 | locus YGR252W, strain gcn5, stronger effect = lower value 0.904 | locus YHR013C, strain ard1, stronger effect = lower value 1.01 | locus YHR027C, strain rpn1, stronger effect = lower value 1.04 | locus YHR030C, strain SLT2, stronger effect = lower value 1.01 and 0.988 | locus YHR079C, strain IRE1 (second series), stronger effect = lower value 1.02 | locus YHR079C, strain IRE1, stronger effect = lower value 1 | locus YHR094C, strain hxt1, stronger effect = lower value 1.01 | locus YHR129C, strain ARP1, stronger effect = lower value 1 | locus YHR142W, strain chs7, stronger effect = lower value 1.01 | locus YHR200W, strain rpn10, stronger effect = lower value 0.994 | locus YIL066C, strain RNR3, stronger effect = lower value 1.01 | locus YIL073C, strain SPO22, stronger effect = lower value 1.01 | locus YIL125W, strain kgd1, stronger effect = lower value 1.01 | locus YIR030C, strain dcg1, stronger effect = lower value 1 | locus YJL092W, strain hpr5, stronger effect = lower value 1.01 | locus YJL095W, strain BCK1 (second series), stronger effect = lower value 1.01 | locus YJL095W, strain BCK1, stronger effect = lower value 1.01 and 0.99 | locus YJL115W, strain asf1, stronger effect = lower value 1.01 | locus YJL129C, strain trk1, stronger effect = lower value 1.02 | locus YJL134W, strain LCB3, stronger effect = lower value 1.01 | locus YJL154C, strain vps35, stronger effect = lower value 1.01 | locus YJL164C, strain tpk1, stronger effect = lower value 0.984 | locus YJL166W, strain qcr8, stronger effect = lower value 1.02 | locus YJL168C, strain set2, stronger effect = lower value 1.01 | locus YJL187C, strain SWE1 (second series), stronger effect = lower value 0.991 | locus YJL187C, strain SWE1, stronger effect = lower value 1.01
